# Reference: PubChem BioAssay (Tox21)
# Values without a mark were called inactive. Records with an inconclusive call do not appear. A call without a number means that no potency is given here. Activity calls are given as the source filed them. Unless noted, calls come from the whole dose curve; as a rule, active = well fitted curve in the direction sought with a large enough effect in the repeat runs; inconclusive = weak or mixed curves; inactive = no such curve, though single readings can be large; an effect the other way counts as inactive or inconclusive.
# How the values were obtained:
# [1] = qHTS assay to identify small molecule agonists of the hypoxia (HIF-1) signaling pathway - cell viability counter screen (AID 1224844; calls by dose curve; note: nearly all actives have a fitted effect of over 50% in size)
# Procedure, shortened: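 Cytotoxicity was measured in parallel with the HRE-driven beta-lactamase readout: after 17 hrs of compound exposure at 37C, HRE-bla ME-180 cells received CellTiter-Glo and luminescence was recorded 30 min later.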
# [2] = qHTS assay to identify small molecule agonists of H2AX (AID 1224845; active = well fitted activation curve with a large enough effect in the signal ratio in the repeat runs, not every such curve was filed as active; the % refers to the signal ratio)
# Procedure, shortened: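 Wild-type CHO-K1 cells, plated overnight, exposed 3hr at 37C to 15 concentrations (0.76% DMSO final). Lysed, then HTRF anti-pH2AX (S139) cryptate and anti-H2AX-d2 antibodies, 24 hr room temperature; 665/620 nm emission read.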
# [3] = qHTS assay to identify small molecule agonists of the hypoxia (HIF-1) signaling pathway (AID 1224846; active = well fitted activation curve with a large enough effect in the signal ratio in the repeat runs, not every such curve was filed as active; the % refers to the signal ratio)
# Procedure, shortened: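 Compounds from the Tox21 10K library, dissolved in DMSO, are tested for induction of a hypoxia response element–controlled beta-lactamase reporter in ME-180 cells. Exposure lasts 17 hrs at 37C after a 5 hr settling period, followed by CCF4-AM FRET substrate.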
# [4] = qHTS assay to identify small molecule agonists of H2AX - cell viability counter screen (AID 1224847; calls by dose curve; note: top concentration of the series differs between compounds; nearly all actives have a fitted effect of over 30% in size)
# Procedure, shortened: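 Viability of CHO-K1 (wild type) cells after 3 hr compound exposure was measured by CellTiter-Glo luminescence.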
# [5] = qHTS RealTime-Glo MT Cell Viability Assay in HepG2 cells - 24 hour (AID 1224867); note: nearly all actives have a fitted effect of over 50% in size
# Procedure, shortened: (§1)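 Tox21 10K library screened in qHTS format on HepG2 cells carrying RealTime-Glo reagents. Compounds were added after a 5 h preincubation, and the luminescent signal from continuous culture was measured repeatedly during 40 h treatment.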
# [6] = qHTS RealTime-Glo MT Cell Viability Assay in HEK293 cells - 32 hour (AID 1224868); note: top concentration of the series differs between compounds; nearly all actives have a fitted effect of over 50% in size
# Procedure, shortened: (§2)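 Luminescence generated by NanoLuc from substrate produced by living HEK293 cells served as the viability signal. Each value reflects the reading at its stated time point during continuous 40 h compound exposure at 37 C.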
# [7] = A CellTox Green Cytotoxicity Assay to monitor cytotoxicity in HEK293 cells - 0 hour (AID 1224869); note: nearly all actives have a fitted effect of over 50% in size
# Procedure, shortened: (§3)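 Cells (HEK293, 600/well) and dye reagent are dispensed together. After 5 h at 37 C, 23 nL compound is pinned in. Plates stay at 37 C for 40 h with fluorescence read at 0h, 8h, 16h, 24h, 32h and 40h.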
# [8] = qHTS RealTime-Glo MT Cell Viability Assay in HepG2 cells - 40 hour (AID 1224870); note: nearly all actives have a fitted effect of over 50% in size; note: potency is the fitted concentration of half-maximal effect
# Procedure, shortened: (§4)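 HepG2 cells (600/well) mixed with RealTime-Glo MT reagent, settled 5 h at 37 C/5% CO2 before compound addition. Nonlytic NanoLuc luminescence from viable-cell prosubstrate reduction read repeatedly during 40 h treatment at 37 C.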
# [9] = A CellTox Green Cytotoxicity Assay to monitor cytotoxicity in HEK293 cells - 40 hour (AID 1224871); note: nearly all actives have a fitted effect of over 45% in size
# Procedure, shortened: as §3
# [10] = qHTS RealTime-Glo MT Cell Viability Assay in HEK293 cells - 16 hour (AID 1224872)
# Procedure, shortened: as §2
# [11] = qHTS RealTime-Glo MT Cell Viability Assay in HepG2 cells - 8 hour (AID 1224873); note: nearly all actives have a fitted effect of over 55% in size
# Procedure, shortened: as §4
# [12] = qHTS RealTime-Glo MT Cell Viability Assay in HEK293 cells - 40 hour (AID 1224874); settings: RealTime-Glo luminescence; max response: active compounds read low; note: nearly all actives have a fitted effect of over 50% in size
# Procedure, shortened: (§5)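 Real-time viability in HEK293: signal arises when living cells convert a prosubstrate for NanoLuc in the medium, so luminescence tracks viable cell number. Compound (23 nL, DMSO) added 5 h post-seeding; kinetic reads at 0–40 h, 37 C.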
# [13] = A CellTox Green Cytotoxicity Assay to monitor cytotoxicity in HEK293 cells - 24 hour (AID 1224875); note: series mostly up to about 77 µM; nearly all actives have a fitted effect of over 45% in size
# Procedure, shortened: as §3
# [14] = A CellTox Green Cytotoxicity Assay to monitor cytotoxicity in HepG2 cells - 16 hour (AID 1224876); note: nearly all actives have a fitted effect of over 45% in size
# Procedure, shortened: (§6)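 Cells and non-lytic dye reagent are dispensed together (600 HepG2 cells/well) and incubated 5 h before DMSO compound transfer. Kinetic fluorescence is then recorded in the same wells during 40 h at 37 C.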
# [15] = qHTS RealTime-Glo MT Cell Viability Assay in HepG2 cells - 32 hour (AID 1224877); note: nearly all actives have a fitted effect of over 55% in size
# Procedure, shortened: as §1
# [16] = A CellTox Green Cytotoxicity Assay to monitor cytotoxicity in HepG2 cells - 24 hour (AID 1224878); note: nearly all actives have a fitted effect of over 45% in size
# Procedure, shortened: as §6
# [17] = A CellTox Green Cytotoxicity Assay to monitor cytotoxicity in HepG2 cells - 40 hour (AID 1224879); note: nearly all actives have a fitted effect of over 40% in size
# Procedure, shortened: as §6
# [18] = qHTS RealTime-Glo MT Cell Viability Assay in HEK293 cells - 0 hour (AID 1224880)
# Procedure, shortened: as §5
# [19] = qHTS assay to identify small molecule antagonists of the estrogen related receptor (ERR) signaling pathway from Tox21 library (AID 1224848); note: nearly all actives have a fitted effect of over 50% in size
# Procedure, shortened: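 Quantitative high-throughput format: ERR reporter cells (2,000/well) pre-incubated 6 h, treated 18 h at 37 C with compounds in DMSO alongside positive and negative controls, then read by ONE-Glo luminescence.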
# [20] = qHTS assay to identify small molecule agonists of the estrogen related receptor (ERR) signaling pathway from Tox21 library (AID 1224849; calls by dose curve; note: nearly all actives have a fitted effect of over 15% in size)
# Procedure, shortened: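 Cells carrying the ERR reporter were plated and allowed to settle for 6 h, exposed to library compounds for 18 h at 37 C, then lysed with ONE-Glo and luminescence measured.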
compound,measurement,setting,value
CCC(C)(CCCC(C)C)OC(C)=O (stereo not given),Potency,[1],inactive
same,Potency,[2],inactive
same,outcome,[3],inactive
same,outcome,[4],inactive
same,outcome,[5],inactive
same,Potency,[6],inactive
same,outcome,[7],inactive
same,Potency,[8],inactive
same,Potency,[9],inactive
same,Potency,[10],inactive
same,outcome,[11],inactive
same,max response,[12],6.35%
same,outcome,[13],inactive
same,outcome,[14],inactive
same,Potency,[15],inactive
same,outcome,[16],inactive
same,Potency,[17],inactive
same,Potency,[18],inactive
CCCCc1ccc2c(n1)[C@@H](c1ccc(OC)cc1C[C@H](C)C(=O)O)[C@H](C(=O)O)[C@H]2c1ccc2c(c1)OCO2,Potency,[1],inactive
same,Potency,[2],inactive
same,outcome,[3],inactive
same,outcome,[4],inactive
same,outcome,[5],inactive
same,Potency,[6],inactive
same,outcome,[7],inactive
same,Potency,[8],inactive
same,Potency,[9],inactive
same,Potency,[10],inactive
same,outcome,[11],inactive
same,max response,[12],0.185%
same,outcome,[13],inactive
same,outcome,[14],inactive
same,Potency,[15],inactive
same,outcome,[16],inactive
same,Potency,[17],inactive
same,Potency,[18],inactive
COc1cccc(OC)c1C(=O)N[C@@H]1C(=O)N2[C@@H]1SC(C)(C)[C@@H]2C(=O)O,Potency,[1],inactive
same,Potency,[2],inactive
same,outcome,[3],inactive
same,outcome,[4],inactive
same,outcome,[5],inactive
same,Potency,[6],inactive
same,outcome,[7],inactive
same,Potency,[8],inactive
same,Potency,[9],inactive
same,Potency,[10],inactive
same,outcome,[11],inactive
same,max response,[12],4.53%
same,outcome,[13],inactive
same,outcome,[14],inactive
same,Potency,[15],inactive
same,outcome,[16],inactive
same,Potency,[18],inactive
CC(C)COC(=O)c1ccc(N)cc1,Potency,[1],inactive
same,Potency,[2],inactive
same,outcome,[3],inactive
same,outcome,[4],inactive
same,Potency,[19],inactive
same,outcome,[5],inactive
same,Potency,[6],inactive
same,outcome,[7],inactive
same,Potency,[9],inactive
same,Potency,[10],inactive
same,outcome,[11],inactive
same,max response,[12],-12.8%
same,outcome,[13],inactive
same,outcome,[14],inactive
same,Potency,[15],inactive
same,outcome,[16],inactive
same,Potency,[17],inactive
same,Potency,[18],inactive
CN(C)CCN(C)CCN(C)C,Potency,[1],inactive
same,Potency,[2],inactive
same,outcome,[3],inactive
same,outcome,[4],inactive
same,outcome,[5],inactive
same,Potency,[6],inactive
same,outcome,[7],inactive
same,Potency,[8],inactive
same,Potency,[9],inactive
same,Potency,[10],inactive
same,outcome,[11],inactive
same,max response,[12],4.88%
same,outcome,[13],inactive
same,outcome,[14],inactive
same,Potency,[15],inactive
same,outcome,[16],inactive
same,Potency,[18],inactive
C[N+](C)(CCOc1ccccc1)Cc1cccs1,Potency,[1],inactive
same,Potency,[2],inactive
same,outcome,[3],inactive
same,outcome,[4],inactive
same,Potency,[19],inactive
same,outcome,[5],inactive
same,Potency,[6],inactive
same,outcome,[7],inactive
same,Potency,[8],23.9 µM (active)
same,Potency,[9],inactive
same,Potency,[10],inactive
same,outcome,[11],inactive
same,max response,[12],6.59%
same,outcome,[13],inactive
CC(C)=CCC/C(C)=C/C#N,Potency,[1],inactive
same,Potency,[2],inactive
same,outcome,[3],inactive
same,outcome,[4],inactive
same,outcome,[5],inactive
same,Potency,[6],inactive
same,outcome,[7],inactive
same,Potency,[8],inactive
same,Potency,[9],inactive
same,Potency,[10],inactive
same,outcome,[11],inactive
same,max response,[12],2.39%
same,outcome,[13],inactive
same,outcome,[14],inactive
same,Potency,[15],inactive
same,outcome,[16],inactive
same,Potency,[17],inactive
CC(=O)N1C[C@H](O)C[C@H]1C(=O)O,Potency,[1],inactive
same,Potency,[2],inactive
same,outcome,[3],inactive
same,outcome,[4],inactive
same,outcome,[5],inactive
same,Potency,[6],inactive
same,outcome,[7],inactive
same,Potency,[8],inactive
same,Potency,[9],inactive
same,Potency,[10],inactive
same,outcome,[11],inactive
same,max response,[12],6.07%
same,outcome,[13],inactive
same,outcome,[14],inactive
same,Potency,[15],inactive
same,outcome,[16],inactive
same,Potency,[17],inactive
same,Potency,[18],inactive
CC12CCC(C(=O)C1=O)C2(C)C (stereo not given),Potency,[1],inactive
same,Potency,[2],inactive
same,outcome,[3],inactive
same,outcome,[4],inactive
same,outcome,[5],inactive
same,Potency,[6],inactive
same,outcome,[7],inactive
same,Potency,[8],inactive
same,Potency,[9],inactive
same,Potency,[10],inactive
same,outcome,[11],inactive
same,max response,[12],-1.01%
same,outcome,[13],inactive
same,outcome,[14],inactive
same,Potency,[15],inactive
same,outcome,[16],inactive
same,Potency,[17],inactive
same,Potency,[18],inactive
C[N+]1(CC2COC(c3ccccc3)(c3ccccc3)O2)CCCCC1 (stereo not given),"activity change, negative = cytotoxicity",[1],0.991% [at 15.8 µM]
same,activation (H2AX phosphorylation),[2],-1.86% [at 31.6 µM]
same,activation,[3],0.207% [at 15.8 µM]
same,"activity change, negative = cytotoxicity",[4],-1.84% [at 31.6 µM]
same,"activity, negative = inhibition",[19],4.63% [at 19 µM]
same,"activity change, positive = activation",[20],2.6% [at 19 µM]
same,"activity change, negative = cytotoxic",[6],-5.88% [at 15.8 µM]
same,cytotoxicity,[7],-9.06% [at 15.8 µM]
same,cytotoxicity increase,[9],-8.19% [at 15.8 µM]
same,"activity change, negative = cytotoxicity",[10],-1.95% [at 15.8 µM]
same,max response,[12],-1.89%
same,activity change,[13],-7.42% [at 15.8 µM]
same,cytotoxicity increase,[14],-3.73% [at 15.8 µM]
same,"activity change, negative = cytotoxic",[15],-9% [at 15.8 µM]
same,cytotoxicity,[16],-0.651% [at 15.8 µM]
same,cytotoxicity increase,[17],-0.954% [at 15.8 µM]
same,"activity change, negative = cytotoxicity",[18],-4.13% [at 15.8 µM]
NC(=O)N1c2ccccc2CC(=O)c2ccccc21,Potency,[1],inactive
same,Potency,[2],inactive
same,outcome,[3],inactive
same,outcome,[4],inactive
same,outcome,[5],inactive
same,Potency,[6],inactive
same,outcome,[7],inactive
same,Potency,[8],inactive
same,Potency,[9],inactive
same,Potency,[10],inactive
same,outcome,[11],inactive
same,max response,[12],2.12%
same,outcome,[13],inactive
same,outcome,[14],inactive
same,Potency,[15],inactive
same,outcome,[16],inactive
same,Potency,[17],inactive
same,Potency,[18],inactive
CC(C)(C)c1ccc(-c2ccc(C(C)(C)C)cc2)cc1,Potency,[1],inactive
same,Potency,[2],inactive
same,outcome,[3],inactive
same,outcome,[4],inactive
same,Potency,[19],inactive
same,outcome,[20],inactive
same,Potency,[6],inactive
same,outcome,[7],inactive
same,Potency,[8],inactive
same,Potency,[9],inactive
same,Potency,[10],inactive
same,outcome,[11],inactive
same,max response,[12],-2.15%
same,outcome,[13],inactive
same,outcome,[14],inactive
same,outcome,[16],inactive
same,Potency,[17],inactive
same,Potency,[18],inactive
CC(N)C12CC3CC(CC(C3)C1)C2 (stereo not given),Potency,[1],inactive
same,Potency,[2],inactive
same,outcome,[3],inactive
same,outcome,[4],inactive
same,outcome,[5],inactive
same,Potency,[6],inactive
same,outcome,[7],inactive
same,Potency,[8],inactive
same,Potency,[9],inactive
same,Potency,[10],inactive
same,outcome,[11],inactive
same,max response,[12],-3.62%
same,outcome,[13],inactive
same,outcome,[14],inactive
same,Potency,[15],inactive
same,outcome,[16],inactive
same,Potency,[17],inactive
